Beta cell apopt – beta cell apoptosis inhibition; INS-1E cytokine-induced death, ATP luminescence, 48 h; percent of positive-control rescue, neutral wells zero; protection from apoptosis, % (no concentration beside the values); 300,000 compounds, 0.8% hits; AID 435005;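 active means Every replicate reaches about 75%, or at least half do and their mean reaches it too, limit read from the data; inconclusive means At least half of replicates reach the limit but their mean does not; inactive means Under half of replicates reach the limit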;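 further: 0% = cytokine-treated negative control wells and 100% = positive control rescue; higher means more ATP so stronger rescue from cytokine killing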
aSyn 5UTR inh – 5' untranslated region of α-synuclein, MLPCN primary screen; alpha-synuclein 5'UTR reporter, inhibitor activity; 300,000 compounds, 0.82% hits; inhibition, % (tested at 7.5 µM); in the data active means inhibition above about 60%; inconclusive means no clear call, values can overlap the other calls;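 further: H4 neuroglioblastoma cells stably carrying SNCA 5'UTR luciferase fusion; 0% = DMSO wells and 100% = positive control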
CSC inhib – cancer stem cell inhibition. AID 2717. 300,000 compounds, 1.1% hits. inhibition, % at 7.5 µM. cancer stem cell-like cells viability, luminescence; in the data active means inhibition above about 75%; inconclusive means no clear call, values can overlap the other calls; tested in HMLE shEcad cells
Mdm2-MdmX inh – disrupts the human Mdm2-MdmX interaction; inhibition, % at 8 µM; O15151+Q00987; SaOS-2 split-luciferase Mdm2/MdmX complementation, luminescence; 330,000 compounds, 3% hits;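 active means inhibition of at least 50% at 8 µM in the primary screen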
Bfl-1 A1 inh – inhibitors of the anti-apoptotic protein A1, read as caspase activation; 330,000 compounds, 0.066% hits; MEF A1-2A-BIM cells, Caspase-Glo 3/7 luminescence, 3 h; percent of clofoctol response, vehicle zero; caspase activation, % (no concentration beside the values); AID 2462;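 active means over half of replicate activation scores above 10%, or exactly half above 10 with the replicate mean above 10; inconclusive means replicate mean below 10 yet half the replicates above 10; inactive means over half of replicates below 10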
* = called active by the depositor; u = inconclusive; x = no result shown. In the library only some 4.1% were active in any assay of this set; here they are far more common.

SMILES	Beta cell apopt	aSyn 5UTR inh	CSC inhib	Mdm2-MdmX inh	Bfl-1 A1 inh
CC(C)(C)C(=O)Nc1ccc(C(=O)COC(=O)C2=COCCO2)cc1	x	x	x	5	x
Cc1cc(=O)n2nc(N3CCC(C(=O)NCc4ccccc4Cl)CC3)sc2n1	-4	5	-4	21	0
CC(=O)C(=Cc1ccc(C(=O)O)cc1)C(C)=O	x	-10	-11	1	1
O=C(CNc1ccc(Br)cc1)NC(=O)NC1CCCCC1	x	x	x	2	x
Clc1ccc(OCCCNCc2ccccc2)c2ccccc12	28	20	110*	40	0
Cc1cc(NC(=O)CCC(=O)N(Cc2cccs2)C(C)(C)C(=O)NC2CCCCC2)no1	-3	-27	0	6	0
O=c1cc(CNc2cc(C(F)(F)F)cc(C(F)(F)F)c2)nc2sccn12	7	65*	81*	18	1
Cc1ccccc1NC(=O)/C=C/c1ccc([N+](=O)[O-])s1	120*	-80	98*	x	-2
CC(C)C1C(c2ccccc2)N(C)C(c2ccccc2)CC1(O)c1ccccc1 (stereo not drawn)	45	32	131*	31	1
COc1ccc(C(=O)N/N=C(\C)c2cccc(NC(=O)c3ccc(F)cc3)c2)c(OC)c1	7	-66	16	21	-1
O=C(Oc1coc(CSc2nnc(NC(=O)c3cccs3)s2)cc1=O)c1ccccc1	0	-13	86*	6	0
C=C(C)COc1ccc(-c2nc(N)ncc2-c2ccc(OC)c(OC)c2)c(O)c1	-11	45	2	40	0
CC(C)(C)CC(=O)Nc1nnc(C(F)(F)F)s1	3	-1	-1	3	0
O=[N+]([O-])/C=C/c1cn(Cc2ccc(Cl)cc2)c2ccccc12	0	65*	99*	26	9.1*
Cc1c(NC(=O)NC(=O)c2ccc(F)cc2)c(=O)n(-c2ccccc2)n1C	4	23	-4	9	0
CCC(=O)OCCNc1cc(Sc2nc3ccccc3s2)c2nonc2c1[N+](=O)[O-]	22	-2	106*	40	3
Cc1ncc(CN2CCC(C(=O)Nc3cccc(-c4cscn4)c3)CC2)cn1	-6	11	-11	11	0
CCCC[C@@H]1CNC(=O)C(=O)N1CCc1cccc2ccccc12	-6	0	-10	14	0
CCOC(=O)c1c(O)c2cc(Cl)ccc2n(CC)c1=O	-10	-53	-2	15	0
C[C@@H](CSc1ccc(Br)cc1)CN1CC[C@H](C(C)(C)C)CCC1=O	-3	x	123*	-2	-1
CCCSc1nc2c(c(=O)[nH]c(=O)n2C)n1Cc1ccc(C)cc1	-8	28	6	36	1
CCc1nnc(NC(=O)CCc2ccc(C)o2)s1	-3	-19	-9	5	2
c1ccc(-c2sc3ccccc3c2-c2ccc(OCCN3CCOCC3)cc2)cc1	-8	x	86*	7	3
CCn1c(=O)cc(SCC(=O)N2CCN(c3ccccn3)CC2)c2ccccc21	x	0	x	x	x
O=C(Nc1cc(-c2ccccc2)nn1C1CCCCC1)c1ccc(Cl)cc1	97*	x	x	11	1
SMILES	Beta cell apopt	aSyn 5UTR inh	CSC inhib	Mdm2-MdmX inh	Bfl-1 A1 inh
COc1ccc(C2=C(C=O)Cc3ccccc3O2)cc1	2	98*	15	40	1
O=C(NN=C(c1ccccc1)c1ccccc1)C(CCl)C1CCCCC1 (stereo not drawn)	-17	x	-10	22	0
Cc1cc(C)c2c(=O)[nH]c(SCC(=O)Nc3cccc(S(=O)(=O)N(C)C)c3)nc2n1	1	x	x	29	0
Cc1cccc(C(=O)O/N=C/c2c(N3CCOCC3)n(C)c3ccccc23)c1	97*	72*	6	31	0
Cc1ccc(C(=O)NC(=C(Cl)Cl)S(=O)(=O)c2ccc(C)cc2)cc1	-12	-72	96*	27	0
COCCOc1cc(NCc2ccccc2)c2ncn(C(C)C)c2c1	-5	x	10	19	-1
CCOC(=O)N/N=C/c1cn(Cc2ccc(Cl)cc2)c2ccccc12	-1	70*	29	-32	1
O=S(=O)(Cc1ccccc1)N1CCNCC1	-2	-6	x	-5	0
Cn1c(=O)c2c(nc(SCCN3CCOCC3)n2C)n(C)c1=O	6	7	1	9	-8

Screening results deposited in PubChem BioAssay by several laboratories.
